# Source: PubChem (National Center for Advancing Translational Sciences (NCATS))
# aSyn yeast inh – inhibitors of alpha-synuclein toxicity in yeast. AID 652106. actives 0.14% (n = 370,000). Potency, µM (top dose mostly 46.1 µM), without a hit: at the highest dose growth rescue (activation), hits mostly activators. Yeast expressing alpha-synuclein, growth rescue, BacTiter-Glo, 24 h; also: potency is read from the fitted curve at half-maximal effect; % of control where 0% means no effect; nearly all actives have a fitted effect of over 65% in size
#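 Galactose-induced alpha-syn yeast (OD600=0.02, raffinose-pregrown) + pinned cpd, 24 hr, 30 deg C; growth by BacTiter-Glo luminescence. Growth restoration scores as activation.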
# Abeta yeast res – restores growth of yeast expressing A-beta42 peptide. actives 0.063% (n = 410,000). AID 1347071. yeast expressing A-beta42, growth rescue, OD600, 48 h; response scale: 0% DMSO, 100% iron-clioquinol control. Potency, µM (highest dose often 46.1 µM), hits mostly activators; also: potency is read from the fitted curve at half-maximal effect; nearly all actives have a fitted effect of over 55% in size
#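 Yeast growth medium received pinned compounds, then yeast cells expressing toxic A-beta were added; plates incubated at 30 C for 48 hr. Growth read as absorbance at 600 nm, normalized to DMSO and equimolar FeCl3 plus clioquinol controls.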
# FUS yeast rescue – rescues growth of FUS-expressing yeast; S. cerevisiae FUS-expressing, growth rescue, OD600, 24 h; Potency, µM (highest dose often 76.6 µM), actives largely listed as activators; actives 0.24% (n = 390,000);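 also: potency is read from the fitted curve at half-maximal effect; plate controls were DMSO vehicle for no effect and reference control for full effect; nearly all actives have a fitted effect of over 55% in size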
#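 Galactose (2%) drives FUS expression in yeast precultured in raffinose; seeding density OD 0.005. Test compounds incubated 24hr at 30C and 99% humidity before absorbance at 600 nm was measured.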
# mIDH1 inhibitor – human IDH1 R132H inhibition; IDH1-R132H enzyme, NADPH consumption, diaphorase/resazurin fluorescence; AID 602179; Potency, µM (top dose mostly 76.6 µM), inactives show top-dose activity change, negative = inhibition, usual class: inhibitors; actives 0.093% (n = 390,000); O75874; also: potency is read from the fitted curve at half-maximal effect; % is scaled to controls: 0 for no effect and ±100 for the full control effect; nearly all actives have a fitted effect of over 65% in size
# Target sequence (O75874 whole entry R132H, stated change not applied): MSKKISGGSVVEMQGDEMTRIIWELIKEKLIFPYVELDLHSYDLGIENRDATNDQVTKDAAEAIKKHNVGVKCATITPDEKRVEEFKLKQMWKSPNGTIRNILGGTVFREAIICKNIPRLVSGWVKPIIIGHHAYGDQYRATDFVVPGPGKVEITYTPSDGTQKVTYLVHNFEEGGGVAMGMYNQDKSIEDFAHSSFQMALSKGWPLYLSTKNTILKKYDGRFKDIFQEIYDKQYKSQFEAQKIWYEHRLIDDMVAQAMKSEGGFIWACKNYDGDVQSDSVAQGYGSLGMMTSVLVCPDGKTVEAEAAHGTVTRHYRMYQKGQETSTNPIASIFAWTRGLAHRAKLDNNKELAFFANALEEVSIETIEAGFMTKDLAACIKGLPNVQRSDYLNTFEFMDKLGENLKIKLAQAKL
#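 IDH1-R132H (0.5 ug/mL) preincubated 30 min with compound, then NADPH (0.016 mM) and alpha-KG (2 mM) added; 80 min at RT, pH 7.5. Remaining NADPH coupled via diaphorase/resazurin to fluorescence (540/590 nm); concentration-response curves normalized to no-enzyme control.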
# TDP-43 yeast inh – TDP-43 toxicity inhibition in yeast; TDP-43 expressing yeast growth rescue, BacTiter-Glo, 24 h; AID 652104; Potency, µM (doses to about 46.1 µM), inactives show top-dose growth rescue (activation), hits mostly activators; actives 1.8% (n = 410,000); also: potency is read from the fitted curve at half-maximal effect; % of control where 0% means no effect; nearly all actives have a fitted effect of over 50% in size
#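 Growth rescue of TDP-43-toxic yeast measured as ATP luminescence (BacTiter-Glo). Cells grown to mid-log in raffinose, induced in galactose at OD600=0.02, exposed to compound 24 hr at 30 deg C.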
# LDHA inh – inhibitors of human lactate dehydrogenase A; activity change, % (values are at about 110 or 230 µM); AID 1347041; P00338; actives 0.15% (n = 480,000); purified LDHA, NADH/diaphorase-resazurin fluorescence; hits give low values; in the data active = activity change below about -30%; inconclusive = mostly about -25% to -30%;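 also: plate controls were DMSO wells for no effect and wells without enzyme for full effect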
#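 Enzyme activity of human lactate dehydrogenase 5 (2 nM; 0.06 mM NADH, 0.2 mM pyruvate, 5 min, RT) is measured via a resazurin/diaphorase fluorescence readout of residual NADH.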
# * = called active by the depositor; i = inactive; ? = inconclusive; / = no result given; [ ] = dose if it differs, or a comment. The list is not random: actives were taken first. Their share in the collection is about 2%. Unless noted, calls follow the shape of the dose curve; as a rule, active = well fitted curve in the direction sought with a large enough effect; inconclusive = small, poorly fitted or top-dose-only effect, or another doubt; inactive = no such curve, though single readings can be large; an effect the other way counts as inactive or inconclusive.
SMILES,aSyn yeast inh,Abeta yeast res,FUS yeast rescue,mIDH1 inhibitor,TDP-43 yeast inh,LDHA inh
CCN1C(=O)CCc2cc(NS(=O)(=O)Cc3ccccc3)ccc21,/,/,/,/,/,-2
Cc1cc(C(=O)COC(=O)c2nccnc2N)c(C)n1CCc1cccs1,/,/,/,/,/,-3
O=C(O)c1ccc(CSc2nnc(-c3ccccc3)n2-c2ccccc2)cc1,16%,i,i,-12%,0%,-12
CCCN(CCC)C(=O)CSc1c2c(nc3ccc(Cl)cc13)CCCC2,/,i,i,0%,20µM*,-3
Cc1cccc(CSCCNC(=S)Nc2ccccc2)c1,-3%,i,/,2%,16µM*,-8
CN1OC[C@@H]2CN(Cc3cc(Cl)cc(Cl)c3)[C@H](c3cccc(Br)c3)C[C@@H]21,-9%,i,i,14%,35µM*,3
OC[C@@H]1[C@@H](c2ccccc2)C(c2cccc(Cl)c2)=NN1c1ccccc1,-69%,i,?,12%,-80%,-2
N/C(=N\OC(=O)c1ccc(Cl)c(Cl)c1)c1cccc(CSc2ccccn2)c1,-49%,i,i,-5%,11µM*,-3
CCCC(C)NC(=O)CCc1ccc(-c2ccc(OC)cc2)o1 (stereo not given),/,/,/,/,/,-1
COc1ccc2nc(N3CCC(C)CC3)c(C#N)cc2c1,-1%,i,i,4%,35µM*,17
Cc1ccc(CS(=O)(=O)c2ncc(Cl)c(C(=O)Nc3nnc(C(C)C)s3)n2)cc1,20%,i,i,4%,14µM*,7
COc1ccc2c(c1)c1nnc(SCCN3CCOCC3)nc1n2C,1%,/,/,/,/,3
Nc1cc2nsnc2cc1Br,5%,i,/,21%,13µM*,34
O=C(CN(C(=O)OCC1c2ccccc2-c2ccccc21)[C@@H](Cc1ccccc1)C(=O)O)OCc1ccc(C(=O)NCc2ccccc2)cc1,/,/,25µM*,/,/,/
COc1ccc(-c2nc(C)c(-c3ccccc3)s2)cc1OC,/,/,/,/,/,-24
CCCCc1ccc(C(=O)Oc2ccc(C(C)=O)cc2)cc1,/,/,/,/,/,5
Cc1[nH]n(-c2ccccc2)c(=O)c1C1(C(F)(F)F)C(=O)N(c2ccccc2)C2=C1C(=O)CC(C)(C)C2 (stereo not given),6%,i,32µM*,-5%,-3%,-6
O=C(Nc1ccccc1Cl)c1cc(C2CC2)nn1-c1ccccc1,/,/,/,/,/,0
Cc1cc(/C=N/NC(N)=S)c(C)n1-c1cccc(Cl)c1,17%,10µM*,i,-2%,2%[0.397 µM],-4
O=C(N/N=C/C(Cl)=C/c1ccccc1)c1ccccn1,-13%,i,i,3%,10µM*,-4
CCOc1cc(C(=O)Nc2ccc3sc(NC(=O)C(C)C)nc3c2)cc(OCC)c1OCC,/,/,/,/,/,-1
Cc1ccc(C(=O)NNC(=S)NC(=O)c2ccc(Cl)cc2Cl)cc1,1.1µM*,i,i,1%,?,-5
CN(C)c1cccc(N=C2C=C(N3CCOCC3)CC(C)(C)C2)c1,3%,i,i,9%,-3%,-31*
O=[N+]([O-])c1ccc(/C=N/n2cnc3ccccc32)s1,-3%,i,i,1%,-82%,-6
C[n+]1cnn2c1SCC1(COC1)C2,0%,i,i,-6%,-17%,-58*
SMILES,aSyn yeast inh,Abeta yeast res,FUS yeast rescue,mIDH1 inhibitor,TDP-43 yeast inh,LDHA inh
COc1cccc(-n2c(C)nc3c(cnn3-c3ccc(C)c(C)c3)c2=O)c1,/,i,i,1%,22µM*,-1
Cc1ccc(C(=O)N/C(=C\c2ccccc2)C(=O)NCc2cccnc2)cc1,-8%,i,i,1%,2µM*,-3
COc1cc(F)c(C2=CC(=O)C[C@H](c3ccc(F)cc3)C2)cc1F,9%,i,i,-2%,?,-8
CCCCN(Cc1ccccc1)c1ccc(NS(=O)(=O)c2ccc(C(C)(C)C)cc2)cc1C(=O)O,/,/,/,/,/,11
CCSc1nc2ccccc2n1Cc1ccccc1F,-11%,i,i,5%,14µM*,-7
Cc1cc(C(C)(C)C)ccc1OCCOCCN1CCCC1,-2%,i,i,6%,0%,-11
Cn1c(SCc2ccc(Br)cc2)nnc1-c1cccs1,9%,i,i,4%,14µM*,-8
CC(Sc1nnc(NC2CCCCC2)s1)C(=O)Nc1ccc2c(c1)C(=O)c1ccccc1C2=O (stereo not given),2%,i,?,5%,35µM*,15
O=c1c2ccc([N+](=O)[O-])cc2ncn1CCOc1ccccc1,3%,i,i,-1%,23%[9.22 µM],-11
Cc1ccc2onc(CC(=O)N3CCN(c4ccc(F)cc4)CC3)c2c1,/,i,i,4%,13µM*,-1
Cc1ccc(C(C)C)c(OCC(=O)Nn2c(=O)[nH]c3ccccc3c2=O)c1,15%,i,/,-3%,0%,-7
O=c1oc2ccc3ccccc3c2cc1-c1ccccc1,/,/,/,/,/,12
O=C(O)COCC(=O)NCC1CCCO1 (stereo not given),/,/,/,/,/,5
Cc1onc(-c2c(F)cccc2Cl)c1C(=O)c1ccccc1,17%,?,i,4%,0%,-3
CC(C)c1ccc(NC(=S)NC2CCSc3ccccc32)cc1 (stereo not given),/,/,/,/,/,4
CCc1ccc(N(C(=O)c2ccco2)C(C(=O)NC2CCCC2)c2ccncc2)cc1 (stereo not given),-4%,i,i,-11%,2%,0
Cc1ccc(CC2(C)C(=O)Nc3c(Cl)cccc32)cc1 (stereo not given),6.3µM*,i,i,/,-3%,-5
O=C(NC(=S)NCc1ccccc1)c1cccc(Cl)c1,1%,i,i,5%,16µM*,-3
O=C(c1ccc2c(=O)n3c(nc2c1)CCCCC3)N1CCN(c2cccc(Cl)c2)CC1,1%,i,?,13%,35µM*,2
C/C(=N\NC(=S)NCc1ccccc1)c1ccccc1,-5%,3.5µM*,i,0%,0%,-8
CCC(C)NC(=O)NCC12CC3CC(CC(C3)C1)C2 (stereo not given),/,/,/,/,/,4
Cc1cc(C)cc(NC(=O)COc2ccc3c(C)cc(=O)oc3c2)c1,/,/,/,/,/,10
Cc1cc2nc(C(C)(C)C)c(Cc3ccsc3)n2c(C)c1Br,-13%,?,i,/,13µM*,1
N#Cc1cn2ncnc2nc1N,/,/,/,/,/,-31*
O=C(Nc1cccc(Cl)c1)Nc1nnc([C@H]2C[C@H](O)[C@@H](CO)O2)s1,-13%,i,i,/,13%,-30*
